Residue numbers refer to the chain shown, from its start. Over roughly 16,000 sequences, “ka relative to ugcaugu” has its median near 0.0091; the highest 2% begin near 0.032. This excerpt belongs to a sample that is enriched for the highest values.
B1: GUGAUCC (DNA:RNA)
RNA: GGGAGACCGGAAUUCAGAUUGUCCGUGAUCCUUAAAUCCCGUCGUAGCCACCA
DNA 1: CAATCTGAATTCCGGTCTCCC
DNA 2: TGGTGGCTACGACGGGATT
B2: AGGGUCU (DNA:RNA)
RNA: B1 RNA with G25A, U26G, A28G, C31U
DNA 1: CAATCTGAATTCCGGTCTCCC
DNA 2: TGGTGGCTACGACGGGATT
B3: CGUUGCA (DNA:RNA)
RNA: B1 RNA with G25C, U26G, G27U, A28U, U29G, C31A
DNA 1: CAATCTGAATTCCGGTCTCCC
DNA 2: TGGTGGCTACGACGGGATT
B4: GCUUGCU (DNA:RNA)
RNA: B1 RNA with U26C, G27U, A28U, U29G, C31U
DNA 1: CAATCTGAATTCCGGTCTCCC
DNA 2: TGGTGGCTACGACGGGATT
B5: GCUUAAA (DNA:RNA)
RNA: B1 RNA with U26C, G27U, A28U, U29A, C30A, C31A
DNA 1: CAATCTGAATTCCGGTCTCCC
DNA 2: TGGTGGCTACGACGGGATT
B6: GCUUGCA (DNA:RNA)
RNA: B1 RNA with U26C, G27U, A28U, U29G, C31A
DNA 1: CAATCTGAATTCCGGTCTCCC
DNA 2: TGGTGGCTACGACGGGATT
B7: GCUUUGC (DNA:RNA)
RNA: B1 RNA with U26C, G27U, A28U, C30G
DNA 1: CAATCTGAATTCCGGTCTCCC
DNA 2: TGGTGGCTACGACGGGATT
B8: CGCUUGC (DNA:RNA)
RNA: B1 RNA with G25C, U26G, G27C, A28U, C30G
DNA 1: CAATCTGAATTCCGGTCTCCC
DNA 2: TGGTGGCTACGACGGGATT
B9: GUCCGCU (DNA:RNA)
RNA: B1 RNA with G27C, A28C, U29G, C31U
DNA 1: CAATCTGAATTCCGGTCTCCC
DNA 2: TGGTGGCTACGACGGGATT
B10: GCUUGCG (DNA:RNA)
RNA: B1 RNA with U26C, G27U, A28U, U29G, C31G
DNA 1: CAATCTGAATTCCGGTCTCCC
DNA 2: TGGTGGCTACGACGGGATT
B11: CCGCUUG (DNA:RNA)
RNA: B1 RNA with G25C, U26C, A28C, C30U, C31G
DNA 1: CAATCTGAATTCCGGTCTCCC
DNA 2: TGGTGGCTACGACGGGATT
B12: UAAGGUC (DNA:RNA)
RNA: B1 RNA with G25U, U26A, G27A, A28G, U29G, C30U
DNA 1: CAATCTGAATTCCGGTCTCCC
DNA 2: TGGTGGCTACGACGGGATT
B13: UACUCGA (DNA:RNA)
RNA: GGGAGACCGGAAUUCAGAUUGUCCUACUCGAUUAAAUCCCGUCGUAGCCACCA
DNA 1: CAATCTGAATTCCGGTCTCCC
DNA 2: TGGTGGCTACGACGGGATT
B14: AUACUGG (DNA:RNA)
RNA: B1 RNA with G25A, G27A, A28C, C30G, C31G
DNA 1: CAATCTGAATTCCGGTCTCCC
DNA 2: TGGTGGCTACGACGGGATT
B15: GUUACCU (DNA:RNA)
RNA: B1 RNA with G27U, U29C, C31U
DNA 1: CAATCTGAATTCCGGTCTCCC
DNA 2: TGGTGGCTACGACGGGATT
B16: CCCUACU (DNA:RNA)
RNA: B13 RNA with U25C, A26C, C29A, G30C, A31U
DNA 1: CAATCTGAATTCCGGTCTCCC
DNA 2: TGGTGGCTACGACGGGATT
B17: UGGGUCA (DNA:RNA)
RNA: B1 RNA with G25U, U26G, A28G, C31A
DNA 1: CAATCTGAATTCCGGTCTCCC
DNA 2: TGGTGGCTACGACGGGATT
B18: UGGGUCG (DNA:RNA)
RNA: B1 RNA with G25U, U26G, A28G, C31G
DNA 1: CAATCTGAATTCCGGTCTCCC
DNA 2: TGGTGGCTACGACGGGATT
B19: UGGGACC (DNA:RNA)
RNA: B1 RNA with G25U, U26G, A28G, U29A
DNA 1: CAATCTGAATTCCGGTCTCCC
DNA 2: TGGTGGCTACGACGGGATT
B20: CUGGUCC (DNA:RNA)
RNA: B1 RNA with G25C, A28G
DNA 1: CAATCTGAATTCCGGTCTCCC
DNA 2: TGGTGGCTACGACGGGATT
B21: UGGUCCG (DNA:RNA)
RNA: B13 RNA with A26G, C27G, G30C, A31G
DNA 1: CAATCTGAATTCCGGTCTCCC
DNA 2: TGGTGGCTACGACGGGATT
B22: UGGGUCC (DNA:RNA)
RNA: B1 RNA with G25U, U26G, A28G
DNA 1: CAATCTGAATTCCGGTCTCCC
DNA 2: TGGTGGCTACGACGGGATT
B23: UCAAUCC (DNA:RNA)
RNA: B1 RNA with G25U, U26C, G27A
DNA 1: CAATCTGAATTCCGGTCTCCC
DNA 2: TGGTGGCTACGACGGGATT
B24: UAUUGCC (DNA:RNA)
RNA: B13 RNA with C27U, C29G, G30C, A31C
DNA 1: CAATCTGAATTCCGGTCTCCC
DNA 2: TGGTGGCTACGACGGGATT
B25: UGUUAGC (DNA:RNA)
RNA: B13 RNA with A26G, C27U, C29A, A31C
DNA 1: CAATCTGAATTCCGGTCTCCC
DNA 2: TGGTGGCTACGACGGGATT
B26: GACUGAA (DNA:RNA)
RNA: B13 RNA with U25G, C29G, G30A
DNA 1: CAATCTGAATTCCGGTCTCCC
DNA 2: TGGTGGCTACGACGGGATT
B27: UUCAGCC (DNA:RNA)
RNA: B1 RNA with G25U, G27C, U29G
DNA 1: CAATCTGAATTCCGGTCTCCC
DNA 2: TGGTGGCTACGACGGGATT
B28: ACCUUCG (DNA:RNA)
RNA: B1 RNA with G25A, U26C, G27C, A28U, C31G
DNA 1: CAATCTGAATTCCGGTCTCCC
DNA 2: TGGTGGCTACGACGGGATT
B29: ACCUAAG (DNA:RNA)
RNA: B13 RNA with U25A, A26C, C29A, G30A, A31G
DNA 1: CAATCTGAATTCCGGTCTCCC
DNA 2: TGGTGGCTACGACGGGATT
B30: UUACAAU (DNA:RNA)
RNA: B1 RNA with G25U, G27A, A28C, U29A, C30A, C31U
DNA 1: CAATCTGAATTCCGGTCTCCC
DNA 2: TGGTGGCTACGACGGGATT
B31: GAUUGAC (DNA:RNA)
RNA: B1 RNA with U26A, G27U, A28U, U29G, C30A
DNA 1: CAATCTGAATTCCGGTCTCCC
DNA 2: TGGTGGCTACGACGGGATT

What follows are binders tested against T1, RBFOX1 RRM (Homo sapiens, UniProt Q9NWB1 109-208) (assay: EMSA; HiTS-Eq, 1 nM pool, 10 min; buffer printed only for the single-RNA assays: 10 mM Tris pH 7.5, 150 mM NaCl, 3.4 mM EDTA, 0.001% NP-40, 30 C). Settings: tags: His6 N-terminal (pET28a); label: 5' 32P.
T1 sequence: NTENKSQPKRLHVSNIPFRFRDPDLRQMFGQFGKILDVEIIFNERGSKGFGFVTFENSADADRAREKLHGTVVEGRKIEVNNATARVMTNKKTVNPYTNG
How it was run: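 These values rest on relative association constants, computed from read-count changes of each RNA species versus the control reaction and normalised to the cognate motif. Reads came from free RNA recovered by 8% native PAGE after purified RbFox RRM (wild type or mutant) at increasing concentrations was equilibrated for 10 min in 50 µL with 1 nM of a 5′-radiolabelled pool with 7 randomized nucleotides and DNA-annealed flanks.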
In the case of B1, the binding signal is reported as 0.0187 KA relative to UGCAUGU. For B2, the binding signal was 0.0254 KA relative to UGCAUGU. With B3 the binding signal was 0.0228 KA relative to UGCAUGU. For B4, the binding signal was 0.0354 KA relative to UGCAUGU. With B5 the binding signal was 0.00504 KA relative to UGCAUGU. B6 was tested, and the binding signal was 0.0329 KA relative to UGCAUGU. For B7, the binding signal was 0.0232 KA relative to UGCAUGU. For B8, the binding signal was 0.032 KA relative to UGCAUGU. In the case of B9, the binding signal is reported as 0.0113 KA relative to UGCAUGU. With B10 the binding signal was 0.0193 KA relative to UGCAUGU. B11 was tested, and the binding signal was 0.0253 KA relative to UGCAUGU. B12 was tested, and the binding signal was 0.0168 KA relative to UGCAUGU. With B13 the binding signal was 0.0112 KA relative to UGCAUGU. B14 was tested, and the binding signal was 0.00795 KA relative to UGCAUGU. B15 was tested, and the binding signal was 0.00787 KA relative to UGCAUGU. B16 was tested, and the binding signal was 0.00609 KA relative to UGCAUGU. For B17, the binding signal was 0.0232 KA relative to UGCAUGU. For B18, the binding signal was 0.0407 KA relative to UGCAUGU. B19 was tested, and the binding signal was 0.0142 KA relative to UGCAUGU. With B20 the binding signal was 0.0227 KA relative to UGCAUGU. For B21, the binding signal was 0.017 KA relative to UGCAUGU. For B22, the binding signal was 0.0332 KA relative to UGCAUGU. B23 was tested, and the binding signal was 0.00161 KA relative to UGCAUGU. With B24 the binding signal was 0.012 KA relative to UGCAUGU. For B25, the binding signal was 0.0176 KA relative to UGCAUGU. For B26, the binding signal was 0.0274 KA relative to UGCAUGU. With B27 the binding signal was 0.0103 KA relative to UGCAUGU. In the case of B28, the binding signal is reported as 0.00839 KA relative to UGCAUGU. With B29 the binding signal was 0.00359 KA relative to UGCAUGU. For B30, the binding signal was 0.00107 KA relative to UGCAUGU. With B31 the binding signal was 0.0228 KA relative to UGCAUGU.

— article PMC9911399, “Two distinct binding modes provide the RNA-binding protein RbFox with extraordinary sequence specificity”
